The list is not random: actives were taken first. Their share in the collection is about 5.4%.
LASV entry inh = Lassa virus entry inhibition | Lassa virus pseudotype entry inhibition, cell reporter | Potency, µM (series often up to 37.9 µM), for the others: top-dose activity change, negative = inhibition, usual class: inhibitors | 300,000 tested, 1.2% active; calls by dose curve; tested in HEK293 cells; also: nearly all actives have a fitted effect of over 50% in size
VACV mCherry inh = vaccinia inhibition (mCherry reporter). Vaccinia virus mCherry reporter infection, fluorescence. Potency, µM (titrated, usually from 36.5 µM), inactives show at the highest dose activity change, negative = inhibition, most hits filed as inhibitors. 310,000 tested, 0.63% active. AID 720579; calls by dose curve; tested in A549 cells; also: nearly all actives have a fitted effect of over 35% in size
FMDV inh = blocks foot and mouth disease virus; FMDV antiviral cell-based qHTS; Potency, µM (titrated, usually from 57.9 µM), without a hit: top-dose activity change, negative = inhibition, hits mostly inhibitors; 410,000 tested, 1.2% active; calls by dose curve; tested in HEK293T cells; also: read-out not given here; nearly all actives have a fitted effect of over 45% in size
Sm TGR inh = blocks Schistosoma mansoni thioredoxin glutathione reductase; AID 485364; purified TGR, DTNB reduction, TNB absorbance 405 nm; 360,000 tested, 3% active; Q962Y6; Potency, µM (series often up to 114 µM), without a hit: at the highest dose activity change, negative = inhibition, usual class: inhibitors; active = well fitted inhibition curve with a large enough effect; inconclusive = small, poorly fitted or top-dose-only effect; inactive = no such curve, though single readings can be large or run the other way; also: nearly all actives have a fitted effect of over 60% in size
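First, TGR (20 nM dispensed) and NADPH were mixed with compound. Second, a 15 min room-temperature incubation followed. Third, further NADPH and then DTNB were added to start the reaction. Finally, TNB absorbance was monitored kinetically.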
MARV entry inh = Marburg virus entry inhibition. 300,000 tested, 1.8% active. Marburg virus pseudotyped entry inhibition, cell reporter. AID 540276. Potency, µM (doses to about 37.8 µM), without a hit: at the top dose activity change, negative = inhibition, usual class: inhibitors; calls by dose curve; tested in HEK293 cells
VACV Venus inh = vaccinia inhibition (Venus reporter) | Vaccinia virus Venus reporter expression, fluorescence | Potency, µM (highest dose often 36.5 µM), without a hit: at the highest dose activity change, negative = inhibition, actives largely listed as inhibitors | 330,000 tested, 0.46% active | AID 720580; calls by dose curve; tested in A549 cells; also: nearly all actives have a fitted effect of over 30% in size
An asterisk follows results filed as active; i = inactive; ? = inconclusive; . = no result shown; [ ] = another dose, or the depositor's remark. % is scaled to controls: 0 for no effect and ±100 for the full control effect; potency is read from the fitted curve at half-maximal effect.

SMILES | LASV entry inh | VACV mCherry inh | FMDV inh | Sm TGR inh | MARV entry inh | VACV Venus inh
CCN(CC)CCNc1ccc(CO)c2sc3ccccc3c(=O)c12 | ? | -22% | ? | 4% | 11µM* | ?
CCCc1cc(=O)[nH]c2nnc(SCC(=O)Nc3ccc(OC)cc3)n12 | 22%[46.1 µM] | -16% | 4% | -1% | . | -7%
O=CN1N=C(c2ccccc2)CC1c1ccc(Cl)cc1 (configuration not stated) | -26%[46.1 µM] | 0% | ? | -4% | ? | -10%
COc1cc2c(cc1OC)[C@@H]1O[C@](c3ccsc3)(C2)Oc2c1c(=O)oc1ccc(F)cc21 | . | . | . | . | 28%[14.2 µM] | .
CN1CCN(c2nc(Nc3cccc(C(F)(F)F)c3)nc(N3CCOCC3)n2)CC1 | ? | . | 27% | 11% | 21µM* | .
CCc1cccc(-n2c(C)nc3c(cnn3-c3ccc(C)c(C)c3)c2=O)c1 | -14%[46.1 µM] | -9% | -6% | -1% | ? | -7%
COc1ccc(NC(=O)CSc2nnc(-c3ccco3)c(-c3ccco3)n2)cc1OC | ? | i | -8% | 5.6µM* | ? | -10%
CCN(CC)C[C@@H]1CCCCN1CC(=O)N1c2ccccc2C(=O)Nc2cccnc21 | . | . | -14% | . | . | .
C=CCSc1nnc(N2C(=O)C(O)=C(C(=O)c3ccco3)C2c2ccccc2F)s1 (configuration not stated) | . | . | 10% | 11µM* | . | .
OCCN(CCO)c1ccc(C(c2ccccc2Cl)c2ccc(N(CCO)CCO)cc2Cl)c(Cl)c1 | 11µM* | ? | 40µM* | -2% | -27% | ?
COCc1ccc(C(=O)N2CCOc3ccc(CN4CCN(c5ccc(F)cc5)CC4)cc3C2)o1 | . | -5% | ? | . | . | -31%
COc1cccc(CNC(=O)c2cc3oc4ccccc4c3n2C)c1OC | 5.6µM* | -19%[1.46 µM] | -1% | 2% | ? | -14%
COc1cc(C2c3c(-c4c(C)cc(C)cc4O)n[nH]c3C(=O)N2CCO)cc(OC)c1OC (configuration not stated) | ? | -9% | -8% | 3% | -12%[46.1 µM] | 8%
CC(/C=C/c1ccco1)=N\NC(=O)CNc1ccc2ccccc2c1 | . | -25% | 9% | -24% | . | -10%
CCc1ccc(NC(=O)CSc2nc3ncccc3[nH]2)cc1 | 2%[46.1 µM] | -2% | 4% | 5% | . | -11%
O=C(NC1CCS(=O)(=O)C1)/C(=C\c1ccco1)NC(=O)c1ccccc1 (configuration not stated) | 10%[46.1 µM] | -13% | -13% | 35µM* | -1%[46.1 µM] | -1%
COC(=O)CN1C(=O)S/C(=C/c2ccc(N3CCCCC3)o2)C1=O | ? | . | 21% | 7.1µM* | 12% | .
CCOc1cccc(C(=O)Nc2ccc3oc(-c4ccncc4)nc3c2)c1 | -1%[46.1 µM] | -20% | ? | 6% | . | -12%
CCOc1ccc(CC2c3cc(OCC)c(OCC)cc3CCN2C(=O)c2cc(OC)c(OC)c(OC)c2)cc1OCC (configuration not stated) | 2.1µM* | . | ? | 11% | ? | .
CCN1C(=NCc2ccco2)N[C@@H](CCc2ccccc2)[C@H](C(=O)OC)[C@H]1C | ? | . | . | . | 33%[14.2 µM] | .
CCN1/C(=C/c2ccc3ccccc3[n+]2CCCS(=O)(=O)[O-])C=Cc2cc(C)ccc21 | 14%[46.1 µM] | 62% | ? | -1% | 23%[46.1 µM] | 128%
COc1ccc(C(=O)SC2=NCCS2)cc1OC | 19% | . | ? | -6% | 6% | .
CC(C)(C)c1ccc(-c2noc(CCC(N)=O)n2)cc1 | ? | . | -26% | -17% | 1.5µM* | .
Cc1ccccc1NC(=O)CSc1ccc(-c2cccs2)nn1 | -12%[46.1 µM] | -8% | -5% | 4% | . | -6%
CN(C)C(CNC(=O)CCc1nc2sc3c(c2c(=O)[nH]1)CCCC3)c1ccccc1 (configuration not stated) | 0% | -17% | -22% | -2% | 10µM* | -17%
SMILES | LASV entry inh | VACV mCherry inh | FMDV inh | Sm TGR inh | MARV entry inh | VACV Venus inh
O=C1CC(=O)N(CCNc2ncc(C(F)(F)F)cc2Cl)C(=O)N1 | -6% | . | -15% | -21% | 6% | -14%
CC(=O)Nc1cc2ccccc2oc1=O | 0% | -1% | 19% | 9% | 1%[46.1 µM] | -4%
CCN1CCN(Cc2ccc(NC(=O)c3cc(NC(=O)c4nccnc4N)cc(OC)c3)cc2C(F)(F)F)CC1 | . | -1% | -10% | 13% | . | -16%
CCC(=O)N1CCc2cc(Br)cc(S(=O)(=O)N3CCC(C(=O)Nc4ccccc4CC)CC3)c21 | 15%[46.1 µM] | -11% | -28% | 8% | -1%[46.1 µM] | -16%
CCOc1ccc2nc(N(CCCN(C)C)C(=O)c3ccc4c(c3)CCCC4)sc2c1 | . | . | -47% | 3% | . | .
Cc1ccc(C(=O)N/N=C/c2ccc([N+](=O)[O-])s2)cc1 | ? | -12%[1.46 µM] | 2.8µM* | -11% | 11µM* | ?
CC(C(=O)Nc1ccc(C(=O)O)c(O)c1)N1C(=O)/C(=C\c2ccco2)SC1=S (configuration not stated) | . | . | -7% | 7.1µM* | . | .
CCOC(=O)N1CCN(C(=O)c2ccc3c(c2)N(C)C(=O)/C(=C\c2ccc(OCC)c(OC)c2)S3)CC1 | 5µM* | ? | 35µM* | -2% | 11µM* | ?
Nc1ccc(-c2cc(NC=O)c3ncc(-c4cccc(C(F)(F)F)c4)n3c2)cn1 | . | ? | ? | . | . | 11µM*
Cc1cccc(C)c1N1C(=O)CC(N2CCSCC2)C1=O (configuration not stated) | ? | -16% | -19% | 45µM* | -3% | -3%
Cc1ccc(-c2csc(NC(=O)CN3CCOCC3)n2)cc1 | ? | -5% | -12% | -1% | ? | -18%
Fc1ccc(CNc2nc(-c3ccc(Cl)cc3)cc(C(F)(F)F)n2)cc1 | 16%[46.1 µM] | -12% | -11% | -2% | -10%[46.1 µM] | 5%
COc1ccc(C)cc1N(CC(=O)NCCSCc1ccco1)S(=O)(=O)c1ccc(C)cc1 | ? | -21% | -5% | 32µM* | ? | 8%
CN(C(=O)COc1ccccc1C(=O)NCCOc1ccccc1)c1ccccc1 | 11µM* | ? | 8.9µM* | 12% | ? | 11µM*
COc1ccc(C(=O)CN2CCN(S(=O)(=O)c3ccc(F)cc3)CC2)cc1 | ? | -2% | 0% | -29% | . | -18%
Nc1c(C(=O)Nc2ccc(S(=O)(=O)N3CCCC3)cc2)sc2nc3ccc(OC(F)(F)F)cc3cc12 | ? | -18% | -1% | -4% | 6.3µM* | -11%
CC(=NNC(=O)c1ccncc1)c1ccccc1O | ? | 1.1µM* | 5% | . | 3.2µM* | ?
Cc1[nH]c2ccccc2c1/C=N/Nc1nc(Nc2ccccc2)nc(N2CCOCC2)n1 | 5.8µM* | . | -11% | 1% | 0.33µM* | .
COC1=C(N)C(=O)c2nc(-c3nc(C(=O)O)c(C)c(-c4ccc(OC)c(OC)c4O)c3N)ccc2C1=O | 0.082µM* | 0.71µM* | 4µM* | -7% | 0.058µM* | 0.63µM*
CC(C)CON=C1C[C@@H](O)[C@@H](O)[C@@H]2[C@H]3C(=O)N(c4cccc(Oc5ccccc5)c4)C(=O)[C@@H]3CC[C@H]12 | . | . | . | . | -1%[14.2 µM] | .
O=C(Nc1ccc(C(F)(F)F)cc1Cl)c1ccc(Cn2cc(Br)cn2)o1 | 2% | i | . | 45µM* | -2% | -2%
Cc1ccc2c(c1)c(=O)c1c3n2CCN(CC#N)C3CC1 (configuration not stated) | 18%[46.1 µM] | 0% | -4% | -12% | 19%[46.1 µM] | -8%
